{"source": "PubChem BioAssay (Tox21)", "note": "Unmarked numbers belong to inactive results. Calls come from the whole dose curve; as a rule, active = well fitted activation curve with a large enough effect in the repeat runs; inconclusive = weak or mixed curves; inactive = flat fitted curve, though single readings scatter. % is set by controls: 0 for no effect and ±100 for the full control effect.", "data": [{"experiment": "A CellTox Green Cytotoxicity Assay to monitor cytotoxicity in HepG2 cells - 0 hour (AID 1224882); note: nearly all actives have a fitted effect of over 35% in size", "settings": "CellTox Green fluorescence; series mostly up to 76.8 µM; cytotoxicity: at the top concentration", "source_text": "National Center for Advancing Translational Sciences [NCATS]\nNIH Chemical Genomics Center [NCGC]\nU.S. Environmental Protection Agency [EPA]\nNational Institutes of Environmental Health Sciences [NIEHS]\nNational Toxicology Program [NTP]\nCell-based models are critical for drug discovery. Determining the natural cytotoxic effects resulting from test compounds is an essential research activity. A CellTox Green Cytotoxicity Assay to monitor cytotoxicity in real time of continues cell culture during 40 hours of the compound treatment was used to screen Tox21 10K library compounds in HepG2 cells. CellTox Green Cytotoxicity Assay is a nonlytic, homogeneous, biofluorescent method to measure cytotoxicity in cell culture after experimental manipulation. The assay system uses a proprietary asymmetric cyanine dye that is excluded from viable cells but preferentially stains the dead cell's DNA. […] Viable cells produce no appreciable increases in fluorescence. Therefore, the fluorescence signal produced by the binding interaction with dead cell DNA is proportional to cytotoxicity.\nThe mixture of HepG2 cell suspension and reagents were dispensed at 600cells/6 ul/well in 1536-well tissue culture treated black solid bottom plates using a Multidrop dispenser. After the assay plates were incubated at a 37 C/5% CO2 incubator for 5 hours, 23 nL of compounds dissolved in DMSO, positive and negative controls was transferred to the assay plate by a pintool work station. The plates were incubated at 37 C for 40 hours. The fluorescence intensity were measured at 0h, 8h, 16h, 24h, 32h and 40h time points using ViewLux plate reader during compound treatment.", "values": [{"smiles": "C1CCC2OC2C1", "note": "(stereo not given)", "cytotoxicity": "-1.23%"}, {"smiles": "O=CNc1ccccc1", "cytotoxicity": "-0.858%"}, {"smiles": "O=C(NN1CCCC1)NS(=O)(=O)c1ccc(Cl)cc1", "cytotoxicity": "3.18% [at 35.3 µM]"}, {"smiles": "O=C1CCCCCO1", "cytotoxicity": "-0.402%"}, {"smiles": "O=C1[C@H](CC[C@H](O)c2ccc(F)cc2)[C@@H](c2ccc(O)cc2)N1c1ccc(F)cc1", "cytotoxicity": "-0.869% [at 35.3 µM]"}, {"smiles": "CN(C)C/C=C(/c1ccc(Br)cc1)c1cccnc1", "cytotoxicity": "-2.29% [at 35.3 µM]"}, {"smiles": "CN1CCN(C2=Nc3ccccc3Sc3ccc(Cl)cc32)CC1", "cytotoxicity": "7.91% [at 35.3 µM]"}, {"smiles": "CC(=O)/C(C)=C/C1C(C)=CCCC1(C)C", "note": "(stereo not given)", "cytotoxicity": "14%"}, {"smiles": "CCCCOCCOCCOCCOCCO", "cytotoxicity": "-2.67%"}, {"smiles": "NC(=S)N/N=C/c1cccnc1", "cytotoxicity": "-19.2% [at 35.3 µM]"}, {"smiles": "CCC(=O)OC(C)(C)C1CC=C(C)CC1", "note": "(stereo not given)", "cytotoxicity": "-5.79%"}, {"smiles": "CCN1CCC[C@H]1CNC(=O)c1c(OC)ccc(Br)c1OC", "cytotoxicity": "-16.9% [at 35.3 µM]"}, {"smiles": "CC(C)c1ccccc1C(C)C", "cytotoxicity": "5.46%"}, {"smiles": "CC(C)NCC(O)COc1ccc(CC(N)=O)cc1", "note": "(stereo not given)", "cytotoxicity": "-19%"}, {"smiles": "NCCCOCCOCCOCCCN", "cytotoxicity": "0.831%"}, {"smiles": "O=C(c1ccccc1)c1ccc2n1CCC2C(=O)O", "note": "(stereo not given)", "cytotoxicity": "-0.979% [at 35.3 µM]"}, {"smiles": "CCCC(=O)OCC", "cytotoxicity": "-9.26%"}, {"smiles": "CCC(C)N(C)C(=O)c1cc2ccccc2c(-c2ccccc2Cl)n1", "note": "(stereo not given)", "cytotoxicity": "-0.224% [at 35.3 µM]"}, {"smiles": "Nc1nc(N)c(-c2ccccc2)s1", "cytotoxicity": "-0.139% [at 35.3 µM]"}, {"smiles": "C[C@@H](C1=C(CCN(C)C)Cc2ccccc21)c1ccccn1", "cytotoxicity": "3.47% [at 35.3 µM]"}, {"smiles": "CN1CCN(C2=Nc3cc(Cl)ccc3Nc3ccccc32)CC1", "cytotoxicity": "-2.1% [at 35.3 µM]"}, {"smiles": "O=C(C(=O)c1ccc(Br)cc1)c1ccc(Br)cc1", "cytotoxicity": "-5.86% [at 15.8 µM]"}, {"smiles": "O=C1Nc2cc(Cl)ccc2Oc2ccccc21", "cytotoxicity": "-0.769% [at 35.3 µM]"}, {"smiles": "C=CC(=O)OCCOC(=O)CCC(=O)O", "cytotoxicity": "-4.48%"}, {"smiles": "CCCCCCCCC(CO)CCCCCC", "note": "(stereo not given)", "cytotoxicity": "-0.336%"}, {"smiles": "CCCCCCCCCCCCCCC1CO1", "note": "(stereo not given)", "cytotoxicity": "-0.157%"}, {"smiles": "CCN(CC)CCc1nc(-c2ccccc2)no1", "cytotoxicity": "1.08% [at 35.3 µM]"}, {"smiles": "NC(N)=NN=C(/C=C/c1ccc([N+](=O)[O-])o1)/C=C/c1ccc([N+](=O)[O-])o1", "cytotoxicity": "-1.81% [at 35.3 µM]"}, {"smiles": "O=C(c1ccc(O)cc1)c1ccc(O)cc1", "cytotoxicity": "0.256%"}, {"smiles": "Cc1cc(CC(=O)O)c(C)n1-c1ccc(Cl)cc1", "cytotoxicity": "13.9% [at 35.3 µM]"}, {"smiles": "O=C=NC1CCC(CC2CCC(N=C=O)CC2)CC1", "note": "(stereo not given)", "cytotoxicity": "0.625%"}, {"smiles": "S=C(S)NCCNC(=S)S", "cytotoxicity": "-7.65%"}, {"smiles": "CNS(=O)(=O)Cc1ccc2[nH]cc(CCN(C)C)c2c1", "cytotoxicity": "-9.85% [at 35.3 µM]"}, {"smiles": "ClC(Cl)(Cl)c1ccc(C(Cl)(Cl)Cl)cc1", "cytotoxicity": "0%"}, {"smiles": "O=C(O)c1cccc(N(Cc2cccnc2)c2ccc(OC(F)F)c(OC(F)F)c2)c1", "cytotoxicity": "1.07%"}, {"smiles": "CC[C@H](C)[C@H](N)C(=O)O", "cytotoxicity": "-9.76% [at 35.3 µM]"}, {"smiles": "C=C(C)C(=O)OC(C)C", "cytotoxicity": "0.291%"}, {"smiles": "CCN(CC)CCNC(C(=O)OCCC(C)C)c1ccccc1", "note": "(stereo not given)", "cytotoxicity": "-12.2% [at 35.3 µM]"}, {"smiles": "COc1ccc([C@@H]2Sc3ccccc3N(CCN(C)C)C(=O)[C@@H]2OC(C)=O)cc1", "cytotoxicity": "-7.89% [at 35.3 µM]"}, {"smiles": "O=C(NS(=O)(=O)/C=C/c1cccs1)c1ccc(F)cc1Br", "cytotoxicity": "-4.71%"}]}]}
